In PubChem BioAssay (NCATS):
Records with an inconclusive call do not appear. Calls of active or inactive are those of the source. Unless noted, the call rests on the fitted dose curve; in most records, active means well fitted curve in the direction sought with a large enough effect; inconclusive means small, poorly fitted or top-dose-only effect, or another doubt; inactive means no such curve, though single readings can be large; an effect the other way counts as inactive or inconclusive.

Assays:
[1] = target: Nuclear receptor subfamily 1 group I member 3 (Homo sapiens) (UniProt Q14994); test: qHTS for Constitutive Androstane Receptor (CAR) Agonist screened against the NCATS CANVASS Library (AID 1347373)
Chain of Nuclear receptor subfamily 1 group I member 3 (Homo sapiens) (Q14994 whole entry, looked up): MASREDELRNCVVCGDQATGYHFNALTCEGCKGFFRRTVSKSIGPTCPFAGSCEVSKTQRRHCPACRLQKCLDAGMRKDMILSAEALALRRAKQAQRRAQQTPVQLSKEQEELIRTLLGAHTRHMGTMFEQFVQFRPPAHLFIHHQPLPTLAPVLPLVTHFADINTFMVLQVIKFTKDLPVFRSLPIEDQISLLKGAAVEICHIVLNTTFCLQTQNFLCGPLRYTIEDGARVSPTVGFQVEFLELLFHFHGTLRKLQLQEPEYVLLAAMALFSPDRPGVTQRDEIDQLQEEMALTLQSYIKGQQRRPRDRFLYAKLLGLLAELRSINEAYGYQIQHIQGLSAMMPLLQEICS
Method in brief: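 CAR agonism is scored as CYP2B6-promoter luciferase induction in a double-stable transfected HepG2 line, where 1.5uM PK11195 is included in each well. Compounds were tested over a 24hr exposure.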

[2] = qHTS for Hypoxia signaling pathway (HIF-1) antagonists against the NCATS CANVASS Library (AID 1347374)
Method in brief: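 HRE-bla ME-180 cells (2,000/well, 0.5% dialyzed FBS) were pre-incubated 5 h, then given an 11-point compound series plus CoCl2 (60 uM solution as added) for 17 h at 37C. CCF4 β-lactamase read (ex 405, em 460/530 nm) after 2 h at RT.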

[3] = qHTS for Hypoxia signaling pathway (HIF-1) agonists against the NCATS CANVASS Library (AID 1347375)
Method in brief: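 Inducers of HIF-1 signaling were detected in ME-180 cells bearing an HRE-driven beta-lactamase reporter after 17 h compound exposure. Activity came from CCF4-AM FRET emission ratio (460/530 nm) in qHTS format.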

[4] = 10-beta competent E. coli microbial cell viability qHTS against the NCATS CANVASS Library (AID 1347376)
Method in brief: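 Cytotoxicity toward competent E. coli is scored from cellular ATP content via BacTiter-Glo luminescence following overnight compound exposure at 37C, 5% CO2.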

[5] = DH5-alpha competent E. coli microbial cell viability qHTS against the NCATS CANVASS Library (AID 1347377)
Method in brief: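 Cell viability of competent DH5-alpha E. coli is scored from ATP content by luminescence. Cells sit overnight at 37C with compound across an 11-point concentration series.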

[6] = qHTS for H2AX Agonists against the NCATS CANVASS Library (AID 1347378)
Method in brief: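 Phospho-H2AX (S139) in CHO-K1 lysates measured by HTRF, reported as 665/615 nm emission ratio after 24 hr antibody incubation at room temperature. Cells were first treated with a compound series for 3 hr at 37C (0.76% DMSO final).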

[7] = qHTS for Inflammasome Signaling Inhibitors: IL-1-beta AlphaLISA screen against the NCATS CANVASS Library (AID 1347379)
Method in brief: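 Human THP-1 cells were pretreated 1 hr at 37 °C with compounds (up to 57.5 uM final), then stimulated with LPS (250 ng/mL final) and ATP (1.25 mM final). Secreted IL-1B was read by AlphaLISA after 16 hr.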

[8] = qHTS for Antimalaria activity screened against the NCATS CANVASS Library (AID 1347380)
Method in brief: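 Growth inhibition of asexual erythrocytic P. falciparum Dd2 was quantified by SYBR Green DNA staining. Cultures grew 72 h with compound (11-point series) in hypoxic gas at 37C; lysis and staining lasted 18 h.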

[9] = Inflammasome Signaling qHTS Counterscreen: IL-1-beta AlphaLISA counterscreen against the NCATS CANVASS Library (AID 1347381)
Method in brief: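 To flag interference with the AlphaLISA read-out, a known amount of purified IL-1-beta (4 pg) replaced cell supernatant. Detection used anti-IL-1-beta acceptor beads, biotinylated antibody and streptavidin donor beads at room temperature.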

[10] = Cytotoxicity qHTS for assessment of Hepg2 cells membrane integrity screened against the NCATS CANVASS Library (AID 1347387)
Method in brief: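 Fluorescence proportional to lysed-cell number, from LDH leaking out of HepG2 cells exposed 5 hr at 37C to 0.59 nM - 46 uM compound (11-point qHTS), is measured after 10 min with CytoTox-ONE.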

[11] = qHTS assay for small molecule disruptors of mitochondrial membrane potential screened against the NCATS CANVASS Library (AID 1347389)
Method in brief: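 Compounds tested in 11-point qHTS series on HepG2 cells for 1 hr; membrane-potential dye added for 30 min at 37C. Lower red-to-green ratio indicates loss of potential.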

[12] = Secretion counterscreen for inhibitors of the SERCaMP assay screened against the NCATS CANVASS Library (AID 1347390)
Method in brief: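 Counterscreen for secretory-pathway interference: after 4 h attachment, SH-SY5Y-GLuc cells were exposed 20 hours to compounds (final 0.001 - 77 uM), then coelenterazine added and GLuc luminescence recorded; Brefeldin A served as control.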

[13] = qHTS for activators of Nrf2/ARE signaling pathway screened against the NCATS CANVASS Library (AID 1347391)
Method in brief: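 Cells carrying an ARE-driven beta-lactamase reporter (HepG2 background) are dosed for 16 h, then stained with CCF4. Cell viability in the same wells is measured by CellTiter-Glo luminescence.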

[14] = qHTS for activators of dead-cell proteases activity screened against the NCATS CANVASS Library (AID 1347392)
Method in brief: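 Compounds are pin-transferred onto attached HepG2 cells, giving 11 final concentrations. After 5 h at 37C, AAF-aminoluciferin reagent is added and luminescence is recorded at room temperature.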

[15] = qHTS for inhibitors of ER calcium dysfunction: SERCaMP assay screened against the NCATS CANVASS Library (AID 1347393)
Method in brief: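 Thapsigargin-induced ER calcium depletion drives GLuc-SERCaMP secretion from SH-SY5Y cells; compounds given 16 h beforehand were scored by lowered coelenterazine luminescence after 4 h challenge.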

[16] = Vero-766 cells viability qHTS against the NCATS CANVASS Library: Counterscreen for Zika virus inhibition assay (AID 1347394)
Method in brief: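 CellTiter Glo luminescence measured cytotoxicity after 72 h at 37C in uninfected Vero 766 cells, plated at 1000 cells/well. Compounds were applied in an 11-point series. Wells without cells defined 100% inhibition.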

[17] = qHTS for inhibitors of Wild type Zika virus screened against the NCATS CANVASS Library (AID 1347396)
Method in brief: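 Protection against wild-type Zika cytopathic effect is measured in African green monkey Vero 766 cells exposed to an 11-point compound series. Surviving cells are quantified by CellTiter Glo luminescence after 72 h.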

[18] = Viability qHTS for inhibitors of the SERCaMP assay screened against the NCATS CANVASS Library (AID 1347400)
Method in brief: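 Cytotoxicity counter-screen: ATP content (CellTiter-Glo luminescence) of SH-SY5Y-GLuc SERCaMP MJH297 cells after 48 h at 37C with compounds in an 11-point qHTS series.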

[19] = Redox Reaction Profiling qHTS: Assay Interference Panel against the NCATS CANVASS Library (AID 1347401)
Method in brief: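 Cell-free redox surrogate: 5 uM resazurin + 200 uM DTT, 50 mM HEPES pH 7.3/50 mM NaCl; cpds pinned, 11-pt qHTS; Ex525/Em598 read t0 and t=15 min, dark.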

[20] = qHTS for inhibitors of Rabies Virus screened against the NCATS CANVASS Library (AID 1347402; calls by dose curve)

Measured: outcome

CN(C)CCc1c[nH]c2ccccc12
inactive: [1] | [2] | [3] | [4] | [5] | [6] | [7] | [8] | [9] | [10] | [11] | [12] | [13] | [14] | [15] | [16] | [17] | [18] | [19] | [20]
